A selection: hits, their analogues and other compounds. The true share with any hit is near 1.6%.
KCNH2 WT inh = blocks the wildtype human KCNH2 potassium channel; Q12809; U2OS, BacMam KCNH2, thallium flux FluxOr; hits give low values; activity change, % at 1.84 µM; 340,000 compounds, 0.37% hits;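 active = maximum activity change below -70%; inconclusive = maximum activity change between -70% and -50%; inactive = maximum activity change above -50%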; also: % is scaled to controls: 0 for no effect and ±100 for the full control effect
Target sequence (Q12809 whole entry, looked up): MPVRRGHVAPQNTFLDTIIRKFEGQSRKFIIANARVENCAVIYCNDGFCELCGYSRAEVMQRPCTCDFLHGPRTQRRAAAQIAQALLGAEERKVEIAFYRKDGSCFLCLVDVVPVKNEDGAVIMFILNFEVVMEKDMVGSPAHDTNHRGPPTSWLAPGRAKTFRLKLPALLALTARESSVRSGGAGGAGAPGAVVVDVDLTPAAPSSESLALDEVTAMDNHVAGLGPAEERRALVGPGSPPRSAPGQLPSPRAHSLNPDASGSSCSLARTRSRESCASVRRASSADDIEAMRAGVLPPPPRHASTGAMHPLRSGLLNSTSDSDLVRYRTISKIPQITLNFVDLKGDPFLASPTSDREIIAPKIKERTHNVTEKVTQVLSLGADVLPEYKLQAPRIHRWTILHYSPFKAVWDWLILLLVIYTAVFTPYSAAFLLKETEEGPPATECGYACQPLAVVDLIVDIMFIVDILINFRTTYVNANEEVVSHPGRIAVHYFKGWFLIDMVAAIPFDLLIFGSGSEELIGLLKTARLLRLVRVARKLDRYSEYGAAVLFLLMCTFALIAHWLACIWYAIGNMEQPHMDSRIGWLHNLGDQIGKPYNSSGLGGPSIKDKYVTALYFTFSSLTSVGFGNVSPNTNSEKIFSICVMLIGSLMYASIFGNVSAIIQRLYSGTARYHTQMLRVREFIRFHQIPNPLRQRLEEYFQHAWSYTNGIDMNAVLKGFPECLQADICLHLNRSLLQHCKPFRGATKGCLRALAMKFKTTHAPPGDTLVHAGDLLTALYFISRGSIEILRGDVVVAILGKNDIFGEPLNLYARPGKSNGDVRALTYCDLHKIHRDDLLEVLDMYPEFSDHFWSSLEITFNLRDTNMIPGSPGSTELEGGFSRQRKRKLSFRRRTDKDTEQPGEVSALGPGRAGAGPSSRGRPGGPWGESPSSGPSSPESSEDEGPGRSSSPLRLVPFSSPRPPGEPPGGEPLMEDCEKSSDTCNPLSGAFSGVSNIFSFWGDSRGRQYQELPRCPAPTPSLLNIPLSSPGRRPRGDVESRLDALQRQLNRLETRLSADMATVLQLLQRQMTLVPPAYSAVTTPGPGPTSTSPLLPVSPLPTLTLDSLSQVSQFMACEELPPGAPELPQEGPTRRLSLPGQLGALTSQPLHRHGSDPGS
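U2OS cells were transduced with wild-type KCNH2 virus (2.03 x 10^8 / mL) for 4 h at room temperature, then cultured overnight at 37 C. Thallium flux was read with FluxOr dye. Rate constants were normalized to DMSO controls.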
KCNH2 3.1 block = blocks the human KCNH2 3.1 channel isoform; activity change, % (tested at about 1.8 µM); U2OS KCNH2 3.1, thallium flux FluxOr; hits give low values; 340,000 compounds, 0.95% hits;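 active = maximum activity change below -70%; inconclusive = maximum activity change from -70% to -50%; inactive = maximum activity change above -50%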;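 also: thallium influx rate constant from kinetic fluorescence after stimulation buffer; % is scaled to controls: 0 for no effect and ±100 for the full control effect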
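Kinetic fluorescence (2 min after stimulation buffer) measures Tl+ influx through KCNH2 3.1 expressed by viral transduction in U2OS cells; the rate constant is normalized against DMSO controls serving as positive and negative references.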
Glioma ERSR ind = induces the endoplasmic reticulum stress response in human glioma cells | U87-MG GRP78 promoter luciferase reporter, 16 h | Potency, µM, inactives show at the highest dose activation, actives largely listed as activators | 420,000 compounds, 0.02% hits; active = well fitted activation curve with a large enough effect; inconclusive = small, poorly fitted or top-dose-only effect; inactive = no such curve, though single readings can be large or run the other way; also: potency is read from the fitted curve at half-maximal effect; series mostly up to about 76 µM; % of control where 0% means no effect; nearly all actives have a fitted effect of over 35% in size
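Stably transfected U87-MG human glioma cells carrying a GRP78-based luminescent sensor were seeded at 1000 cells/well, pin-dosed with compounds and incubated 16 h. Luciferase reagent was then added, and end-point luminescence was read after 10 min at room temperature.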
gsp ag = gsp mutant agonism; Potency, µM (doses to about 76.9 µM), for the others: at the top dose activation (cAMP increase), actives largely listed as activators; gsp mutant cells, cAMP HTRF, 30 min; 340,000 compounds, 0.13% hits; active = well fitted activation curve with a large enough effect; inconclusive = small, poorly fitted or top-dose-only effect, or another doubt; inactive = no such curve, though single readings can be large or run the other way; cell line not stated here;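 also: phosphodiesterase inhibitor Ro 20-1724 added with compounds to block cAMP breakdown; potency is read from the fitted curve at half-maximal effect; nearly all actives have a fitted effect of over 60% in size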
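Cells in DMEM/10% FBS with G418 were pretreated with compounds in DMSO plus […] (300 uM stock) for 30 min at 37C. cAMP was measured by HTRF (cAMP-d2 plus anti-cAMP antibody-K) after 30 min at room temperature.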
gsp antagonist = antagonizes gsp, the McCune-Albright syndrome mutation; gsp-mutant cells, cAMP HTRF, 30 min; Potency, µM (titrated, usually from 76.9 µM), for the others: at the top dose activity change, negative = inhibition, hits mostly inhibitors; 340,000 compounds, 0.4% hits; AID 624288; calls by dose curve; cell line not stated here;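 also: intracellular cAMP measured with PDE inhibitor Ro 20-1724 present during compound exposure; potency is read from the fitted curve at half-maximal effect; % is scaled to controls: 0 for no effect and ±100 for the full control effect; nearly all actives have a fitted effect of over 65% in size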
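Measurement of cellular cAMP by homogeneous time-resolved fluorescence following a 30 min compound exposure at 37C. The PDE inhibitor […] was present throughout; the assay buffer was DPBS with 0.05% BSA and 0.005% Tween 20.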
Akt phos inh = blocks phosphorylation of Akt | 360,000 compounds, 0.32% hits | activity change, % for hits at 50 µM | Neuro2A IGF-stimulated pAkt S473 HTRF, 20 min; hits give low values; in the data active = activity change below about -80%; inconclusive = mostly about -51% to -80%; also: % is scaled to controls: 0 for no effect and ±100 for the full control effect
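Neuro2A cells in DMEM with 0.5% FBS, overnight at 37 deg C, given compound at single 50 µM final, then IGF (6 nM final) for 20 min at 37 deg C. Lysed; phospho-Akt Ser473 by HTRF after 24 h, 665/615 ratio.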
The depositor's hits bear a star; i = inactive; u = inconclusive; x = no result shown; [ ] = remark or other dose.

SMILES	KCNH2 WT inh	KCNH2 3.1 block	Glioma ERSR ind	gsp ag	gsp antagonist	Akt phos inh
CN(CC[C@@H](Oc1ccc(C(F)(F)F)cc1)c1ccccc1)CC(=O)O	x	x	-5.1%	x	x	x
COc1cc(/C=C(\C#N)C(=O)Nc2cccc(C(=O)O)c2)ccc1OCc1ccc(F)cc1	-9.6	16.1	4.0%	u	-36.0%	i
Cc1ccccc1OCC(=O)NNC(=O)C1CCN(c2ncnc3sc(C)c(C)c23)CC1	1.7	-1.2	-5.8%	0.0%	35.5µM*	i
CC(=O)/C(=N\Nc1ccc(Cl)cc1)Sc1nnc(-c2ccccc2)n1-c1ccccc1	-2.0	5.3	-5.4%	-5.4%[15.4 µM]	-26.4%	i
CCc1ccc(CN2CCC(n3nccc3NC(=O)c3cccc(F)c3)CC2)cc1	-110.2*	-100.5*	-4.8%	-37.0%	-5.8%	i
Cc1cccc(CC2S/C(=N/N=C/c3ccco3)N(c3ccccc3)C2=O)c1 (stereo not given)	-7.9	-104.2*	-3.6%	13.5%	-6.1%	i
CC1CC(C)CN(CC(=O)Nc2ccc3c(c2)OCCO3)C1 (stereo not given)	-112.9*	-139.0*	1.4%	-3.3%	2.6%	i
O=C(Oc1cccc(NC(=O)c2ccco2)c1)c1cccc(S(=O)(=O)N2CCCCC2)c1	10.3	-7.3	0.6%	-3.8%	-6.2%	-116.2%*
COC(=O)c1ccc2c(=O)n(CCCCCC(=O)N3CCN(c4ccccc4)CC3)c(=O)[nH]c2c1	-8.3	1.2	-12.0%	0.7%	8.91µM*	i
COc1ccccc1C(=O)NCC(=O)N1CCN(C/C=C/c2ccccc2)CC1	-13.9	-18.5	-1.1%	-24.2%	2.6%	i
O=C(O)c1cccc(CN2C(=O)S/C(=C/c3cccc([N+](=O)[O-])c3)C2=O)c1	-8.2	-0.8	-5.4%	u	20µM*	i
O=C(CSc1ccc(Cl)cc1)N1CCC(c2nc3ccccc3s2)CC1	-11.0	u	-5.7%	-17.6%	31.6µM*	i
O=C(O)c1cc(-c2c[nH]c3ccccc23)nc2ccc3ccccc3c12	-15.3	-98.3*	4.3%	2.0%[15.4 µM]	1.2%	i
CC1(C)Cc2c(sc3c2c(=N)n(Cc2ccco2)c(=O)n3CC(=O)Nc2cccc(Cl)c2)CO1	-3.8	10.5	-7.8%	-9.9%	-10.1%[15.4 µM]	-122.3%*
Cc1ccc(C(=O)Nc2cccc(-c3nc(CNC(=O)c4cccc(N(C)C)c4)c(C)o3)c2)s1	x	x	2.4%	x	x	x
Cn1cc(CNCc2cnc3ccccn23)c(-c2ccc(Oc3ccccc3)cc2)n1	i	-206.7*	2.2%	26.1%	-17.5%	i
COc1ccc(OC)c(NC(=O)CN2CCC(C(=O)c3ccc(C)cc3)CC2)c1	18.7	-30.2	-2.8%	14.8%	28.2µM*	x
COc1ccc(C2C(C(=O)N3CCC(C)CC3)c3ccccc3C(=O)N2C)cc1 (stereo not given)	-4.9	-20.4	9.0%	9.2%	1.1%	i
CCOCCCN(C)C1CCN(C(=O)c2oc3ccccc3c2NC(=O)c2ccc(F)cc2)CC1	-81.5*	-92.3*	2.6%	-7.4%	4.6%	i
CC(C)CC(=O)N1CCN(Cc2ccc3c(c2)OCO3)CC1	-132.5*	16.3	-3.2%	1.4%	7.9%	i
O=C(NCCOc1ccccc1)c1ccccc1Cl	1.4	1.8	-10.3%	20.8%[15.4 µM]	4.8%	i
COc1cccc(CN2C(=O)NC(C)(C3CCN(Cc4cccc(O)c4)CC3)C2=O)c1OC (stereo not given)	x	x	-2.6%	x	x	x
CCC(C)(C(=O)NC1CCCC1)N(C(=O)Cc1cccs1)c1c(C)n(C)n(-c2ccccc2)c1=O (stereo not given)	-12.5	8.2	0.3%	-14.5%[15.4 µM]	1.0%	i
Cc1cc(-c2ccccc2)nc2c(Br)c(C(=O)O)nn12	-4.8	-82.2*	0.5%	-4.9%	-10.5%	i
Cc1cccnc1-c1cccc2c1OC(CNC(=O)Cc1c(C)noc1C)C2 (stereo not given)	x	x	-5.0%	x	x	x
SMILES	KCNH2 WT inh	KCNH2 3.1 block	Glioma ERSR ind	gsp ag	gsp antagonist	Akt phos inh
Cc1ccc(C)c(C(=O)CC2(O)C(=O)Nc3ccccc32)c1 (stereo not given)	-15.6	18.4	0.0%	u	2.1%	i
CCOc1ccccc1NC(=O)C(c1ccccc1)N1CCN(CC(=O)N2CCOCC2)CC1 (stereo not given)	-3.4	-82.9*	-0.7%	-1.2%	-14.5%	i
O=C(C[n+]1c2ccccc2cc2ccccc21)c1ccc(F)cc1	x	x	-2.8%	x	x	x
O=[N+]([O-])c1ccc(/C=N/Nc2nc(-c3ccccc3)c3cc(Br)ccc3n2)o1	-17.4	-101.3*	-1.3%	4.8%[15.4 µM]	3.5%	i
CC(C)Cc1nc2cc(NS(=O)(=O)N(C)C)cc(C(=O)N3CCN(c4ccccc4)CC3)c2n1C	x	x	-2.4%	x	x	x
COc1ccccc1C(=O)Nc1ccnn1C1CCN(C)CC1	6.7	2.0	-0.7%	-6.8%	10.5%	i
COc1cc(OC)c(/C=C/c2nccc3ccccc23)c(OC)c1	x	x	-4.3%	x	x	x
Cc1ccc(-c2[nH]n3c(=O)c4c(nc3c2C)CCCC4)cc1	2.4	10.0	8.4%	8.0%	-2.3%	x
CCCn1c2ccccc2c2cnn(CC(=O)NC3CCC(C)CC3)c(=O)c21 (stereo not given)	-3.0	13.1	-5.2%	12.3%	-4.7%	i
CCOc1ccccc1NC(=O)COC(=O)Cc1ccsc1	-15.1	-6.5	-3.1%	0.0%	14.1%	i
COc1cc(CN2CC(=O)N(c3ccccc3Cl)C2=S)cc(OC)c1OC	-7.6	-10.5	-9.8%	-16.5%	35.5µM*	i
CC(C)C(=O)N1N=C(c2ccc(NS(C)(=O)=O)cc2)CC1c1cccs1 (stereo not given)	-4.8	-5.1	2.0%	-2.7%[15.4 µM]	-18.3%	i
COc1ccc(C2C(C(=O)N3CCN(c4ccccc4F)CC3)c3ccccc3C(=O)N2C)cc1 (stereo not given)	-2.0	-0.1	-2.2%	3.3%	-11.5%	-128.7%*
O=C(NCCc1ccncc1)c1cnn(-c2ncc3c(n2)-c2ccccc2CCC3)c1C1CC1	x	x	-4.6%	x	x	x
COc1cccc(C2=CC(=O)CC(C)(C)C2=O)c1	-11.0	33.8	-1.4%	-27.0%	x	i
Cc1c(C)c(C)c(/C=C/c2ccnc3ccccc23)c(C)c1C	x	x	2.5%	x	x	x
CCN1C(=O)[C@H]2[C@H]3[C@H](O)[C@H](O)C/C(=N/O[C@@H]4O[C@@H](COC(C)=O)[C@@H](OC(C)=O)[C@@H](OC(C)=O)[C@H]4OC(C)=O)[C@@H]3CC[C@@H]2C1=O	x	x	-3.0%	x	x	x
N#CC1(NC(=O)COC(=O)c2ncc(Cl)c(Cl)c2Cl)CCCCC1	-2.5	-72.8*	-4.0%	-19.6%	-5.5%	i
CCOC(=O)C1(CCOc2ccccc2)CCN(Cc2cccc(OC)c2)CC1	-95.5*	-116.1*	-0.3%	-36.3%	-5.6%	i
